Reference: PubChem BioAssay (NCATS)
Records with an inconclusive call do not appear. Calls of active or inactive are those of the source. Unless noted, calls follow the shape of the dose curve; as a rule, active = well fitted curve in the direction sought with a large enough effect; inconclusive = small, poorly fitted or top-dose-only effect, or another doubt; inactive = no such curve, though single readings can be large; an effect the other way counts as inactive or inconclusive.

Tests used:
[1] = Confirmation and Secondary Assay for Modulators of Hemoglobin Beta Chain Splicing at IVS2 654 locus (AID 910);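 also: HeLa cells stably carrying EGFP split by mutant beta-globin IVS2-654 intron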
Method in brief: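 Readout: per-well total peak green fluorescence (488 nm ex, 500–520 nm em) from objects 5–250 µm, reflecting correct splicing of an EGFP-654 reporter. Compounds were applied for 2 days at 37 °C to overnight-plated HeLa EGFP-654 cells; controls were DMSO and 500 nM IVS2-654 PNA.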

[2] = Confirmation and Secondary Assay for Modulators of Hemoglobin Beta Chain Splicing at IVS2 705 locus (AID 930);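 also: HeLa cells stably expressing the EGFP-705 splicing reporter; GFP fluorescence per well restored by corrected splicing of the IVS2-705 intron in EGFP; series mostly up to about 46 µM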
Method in brief: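 Read-out: total peak GFP fluorescence per well (488 nm excitation, 500-520 nm emission) by laser-scanning cytometry. Cells: HeLa EGFP-705 splicing reporter, 2 days compound exposure in Optimem/2% FCS.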

[3] = system: Zika virus NS2B-NS3 protease; experiment: Primary screen GU AMC qHTS for Zika virus inhibitors (AID 1347154); also: nearly all actives have a fitted effect of over 70% in size
Method in brief: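 Fluorogenic AMC-substrate cleavage by noncovalent NS2B-NS3 protease complex (25 nM, pH 8.0 Tris buffer with Tween 20) followed for 15 minutes at room temperature (~20% conversion). Percent inhibition from ex340/em450 signal change, fitted by 4-parameter Hill equation.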

[4] = Confirmatory screen GU Rhodamine qHTS for Zika virus inhibitors qHTS (AID 1347157); also: nearly all actives have a fitted effect of over 70% in size; also: potency is read from the fitted curve at half-maximal effect
Method in brief: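 In dose–response format, inhibition of unlinked protease (25 nM) was measured with 1.5 microM bis-peptide Rhodamine110 substrate. Aprotinin served as the intraplate control.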

[5] = ZIKV-mCherry secondary qHTS for Zika virus inhibitors (AID 1347158); also: top concentration of the series differs between compounds
Method in brief: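 Read-out is percent infection: mCherry-positive Vero cells (nuclear-proximal intensity >450 RFU, 3 SD above negative controls) counted by high-content imaging of Hoechst-stained, PFA-fixed wells after 48-72 h with ZIKV-mCherry at MOI 1 and compound.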

[6] = Confirmatory screen NINDS Rhodamine qHTS for Zika virus inhibitors (AID 1347161); also: nearly all actives have a fitted effect of over 60% in size; also: potency is read from the fitted curve at half-maximal effect
Method in brief: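 Purified linked NS2B-NS3 protease (NS2B hydrophilic domain joined to NS3 protease by flexible linker), 25 nM in 10 mM Tris-HCl pH 8.0, 0.01% Tween 20. Compounds titrated, 15 min preincubation at room temperature; 1.5 microM Rhodamine110 substrate, FITC fluorescence change over 15 min.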

[7] = system: Zika virus NS2B-NS3 protease (linked construct); experiment: 384 well plate NINDS Rhodamine confirmatory qHTS for Zika virus inhibitors (AID 1347164);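 also: fluorescence from protease cleavage of Ac-LKRR-rhodamine 110 substrate; potency is read from the fitted curve at half-maximal effect; nearly all actives have a fitted effect of over 65% in size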
Method in brief: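 Fluorescence at 485/538 nm was measured 25 minutes after adding 10 microM Ac-LKRR-Rd substrate, in the dark at room temperature. The protease (5, 30 or 60 nM final) had been preincubated ~15 minutes with compound; aprotinin as control.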

[8] = Tertiary RLuc qRT-PCR qHTS assay for Zika virus inhibitors (AID 1347169); also: top concentration of the series differs between compounds; nearly all actives have a fitted effect of over 55% in size
Method in brief: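 Orthogonal cell-based readout: luminescence measured 1-1.5 hrs after adding live-cell Renilla substrate to Vero cells that had been infected with ZIKV-RLuc (MOI 1-2) post-compound, incubated 48-72 hrs at 37 degrees C.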

[9] = target: Calcium and integrin-binding protein 1 (Homo sapiens) (UniProt Q99828); experiment: Primary qHTS for Identification of Calcium Integrin Binding Protein 1 (CIB1) Competitor (AID 1508620);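 also: GST tagged CIB1 binding a fluorescein labelled alphaIIb integrin peptide tracer; top concentration of the series differs between compounds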
Calcium and integrin-binding protein 1 (Homo sapiens), sequence (Q99828 whole entry, looked up): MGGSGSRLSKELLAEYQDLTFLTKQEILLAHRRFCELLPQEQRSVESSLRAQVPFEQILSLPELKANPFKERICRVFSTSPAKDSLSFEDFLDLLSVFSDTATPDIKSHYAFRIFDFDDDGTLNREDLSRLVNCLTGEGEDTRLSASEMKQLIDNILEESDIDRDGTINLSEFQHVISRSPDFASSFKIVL
Method in brief: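 CIB1-GST (1 uM final) and compound incubated 15 min at room temperature before adding FITC-alphaIIb peptide tracer (100 nM final). Competition for binding read by fluorescence polarization (ex 480, em 540) after another 15 min at room temperature.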

[10] = target: Glucocorticoid receptor (Homo sapiens) (UniProt P04150); experiment: GR-GFP Redistribution (AID 450;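 active = compounds whose dose series gives a full or clear partial fitted curve of increased nuclear translocation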; also: potency is read from the fitted curve at half-maximal effect); conditions: U2OS GR-GFP nuclear translocation, laser cytometry, 2 h
Glucocorticoid receptor (Homo sapiens), sequence (P04150 whole entry, looked up, the tested form may be a part): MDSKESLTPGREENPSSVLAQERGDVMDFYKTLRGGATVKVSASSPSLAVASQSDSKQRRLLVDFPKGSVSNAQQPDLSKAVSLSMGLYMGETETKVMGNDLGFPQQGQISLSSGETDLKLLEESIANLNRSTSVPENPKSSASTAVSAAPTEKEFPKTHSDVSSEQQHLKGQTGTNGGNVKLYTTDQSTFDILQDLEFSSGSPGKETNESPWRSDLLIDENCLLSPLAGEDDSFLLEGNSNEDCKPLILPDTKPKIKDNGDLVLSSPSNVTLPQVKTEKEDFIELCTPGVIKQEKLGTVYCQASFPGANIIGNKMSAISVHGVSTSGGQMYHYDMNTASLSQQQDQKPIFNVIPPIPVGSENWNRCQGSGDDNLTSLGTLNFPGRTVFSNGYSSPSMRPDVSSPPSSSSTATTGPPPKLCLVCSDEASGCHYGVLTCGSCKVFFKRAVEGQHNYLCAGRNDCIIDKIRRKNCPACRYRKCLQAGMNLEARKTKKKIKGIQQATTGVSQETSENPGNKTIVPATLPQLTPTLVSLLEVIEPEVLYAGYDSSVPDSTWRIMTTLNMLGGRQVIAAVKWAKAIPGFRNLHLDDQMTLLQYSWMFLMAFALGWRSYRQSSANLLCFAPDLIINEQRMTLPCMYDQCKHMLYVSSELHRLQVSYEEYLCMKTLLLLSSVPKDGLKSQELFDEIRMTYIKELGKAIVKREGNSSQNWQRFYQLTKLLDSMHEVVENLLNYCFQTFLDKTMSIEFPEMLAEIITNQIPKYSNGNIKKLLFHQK

[11] = target: Glucocorticoid receptor (Homo sapiens) (UniProt P04150); experiment: GR-EFC Redistribution (AID 451; calls by dose curve; also: potency is read from the fitted curve at half-maximal effect); conditions: CHO-K1 GR-EFC translocation, beta-gal luminescence, 2 h
Method in brief: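 Translocation of GR-ED fusion to nuclear EA restores b-gal, read by luminescence after 1 h room-temperature detection. Engineered CHO-K1 biosensor cells, 1,000/well, exposed 2 h at 37 C to titrations up to 46 uM final.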

[12] = target: Mitogen-activated protein kinase 10 (Mus musculus) (UniProt Q61831); experiment: JNK3 AlphaScreen Assay (AID 530; active = well fitted curve in either direction with a large enough effect, not every such curve was filed as active;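 also: kinase came from lysate of stimulated human HepG2 cells; signal reports phosphorylation of biotinylated GST-cJun 1-79 at Ser73 with 10 µM ATP; series mostly up to about 57 µM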)
Method in brief: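 Kinase buffer: 20 mM Tris-HCl pH 7.6, 10 mM MgCl2, 1 mM DTT, 0.1 mM Na3VO4, 0.01% Tween-20; ATP 10 uM. Substrate biotin-GST-cJun(1-79), enzyme from activated HepG2 lysates. Detection by Ser73 phospho-antibody AlphaScreen.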

[13] = target: 3',5'-cyclic-AMP phosphodiesterase 4B (Homo sapiens) (UniProt Q07343); experiment: qHTS Assay for Inhibitors of PDE-IV (AID 607; active = well fitted activation curve with a large enough effect in the main read-out, with a control signal flat, not every such curve was filed as active)
3',5'-cyclic-AMP phosphodiesterase 4B (Homo sapiens), sequence (Q07343 whole entry, looked up): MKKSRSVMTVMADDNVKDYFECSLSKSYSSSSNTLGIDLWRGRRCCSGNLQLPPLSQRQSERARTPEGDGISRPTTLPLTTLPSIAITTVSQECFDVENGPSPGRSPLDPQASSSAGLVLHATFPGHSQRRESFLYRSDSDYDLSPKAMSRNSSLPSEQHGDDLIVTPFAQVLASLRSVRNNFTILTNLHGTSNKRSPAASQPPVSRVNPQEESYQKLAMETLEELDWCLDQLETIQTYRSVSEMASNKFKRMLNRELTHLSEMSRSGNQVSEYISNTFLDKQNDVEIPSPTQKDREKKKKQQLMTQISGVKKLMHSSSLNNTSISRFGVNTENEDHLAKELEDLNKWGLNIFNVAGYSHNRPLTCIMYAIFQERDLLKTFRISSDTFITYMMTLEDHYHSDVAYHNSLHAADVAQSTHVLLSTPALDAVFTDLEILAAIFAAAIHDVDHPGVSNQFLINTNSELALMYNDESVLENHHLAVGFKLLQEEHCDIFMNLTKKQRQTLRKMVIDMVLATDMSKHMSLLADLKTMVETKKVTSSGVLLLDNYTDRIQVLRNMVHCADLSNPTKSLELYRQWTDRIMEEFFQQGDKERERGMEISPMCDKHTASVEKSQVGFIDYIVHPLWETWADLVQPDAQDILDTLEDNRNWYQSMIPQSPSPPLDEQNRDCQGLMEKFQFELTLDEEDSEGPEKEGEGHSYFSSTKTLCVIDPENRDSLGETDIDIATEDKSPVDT
Method in brief: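 ACTOne HEK293 cells carry a modified cAMP-gated CNG channel and express endogenous PDE4; plated 1000 cells/well, compounds up to 22.9 uM final. Membrane-potential dye fluorescence (ex 535/em 590) was read; parental cells received 10 uM forskolin + 100 uM RO 20-1724.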

[14] = target: Guanine nucleotide-binding protein G(i) subunit alpha-1 (Homo sapiens) (UniProt P63096); experiment: qHTS Assay for Inhibitors of RGS12 GoLoco Motif Activity (Green Fluorophore) (AID 879);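 also: negative values mean loss of peptide binding seen as reduced polarization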
Guanine nucleotide-binding protein G(i) subunit alpha-1 (Homo sapiens), sequence (P63096 whole entry, looked up): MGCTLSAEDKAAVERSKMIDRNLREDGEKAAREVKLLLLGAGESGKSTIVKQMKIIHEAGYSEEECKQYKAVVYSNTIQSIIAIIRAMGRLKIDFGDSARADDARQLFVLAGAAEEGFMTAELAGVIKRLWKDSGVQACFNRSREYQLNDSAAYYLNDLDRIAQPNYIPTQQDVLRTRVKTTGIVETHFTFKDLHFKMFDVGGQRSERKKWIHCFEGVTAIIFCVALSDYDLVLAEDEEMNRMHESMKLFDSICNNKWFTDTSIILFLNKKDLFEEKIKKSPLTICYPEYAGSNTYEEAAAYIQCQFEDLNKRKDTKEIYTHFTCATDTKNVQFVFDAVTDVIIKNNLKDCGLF
Method in brief: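 A drop in FITC polarization marked displacement of the FITC-tagged RGS12 GoLoco peptide (10 nM) from Gαi1 (50 nM). Compounds were incubated 10 min at room temperature in Tris pH 7.5 buffer containing 150 mM NaCl, 0.1 mM GDP and 0.05% NP40; unlabeled peptide titration served as control.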

[15] = qHTS Assay for Identification of Small Molecule Agonists for Thrombopoietin (TPO) Signaling Pathway (AID 917)
Method in brief: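 Luciferase reporter (Glycoprotein IIb promoter) in IL-3-deprived Ba/F3 cells carrying human TPO receptor; compounds co-added with 26 pM TPO, incubated 24 h, 37 C. Steadylite luminescence measured after 10 min.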

[16] = target: Muscarinic acetylcholine receptor M1 (Rattus norvegicus) (UniProt P08482); experiment: qHTS Assay for Antagonists of Acetylcholine Muscarinic M1 Receptor: Kinetic Measurement of Intracellular Calcium Response (AID 943);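 also: Fluo-4 calcium signal as peak divided by basal fluorescence over 4 min; series mostly up to about 35 µM; nearly all actives have a fitted effect of over 75% in size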
Muscarinic acetylcholine receptor M1 (Rattus norvegicus), sequence (P08482 whole entry, looked up): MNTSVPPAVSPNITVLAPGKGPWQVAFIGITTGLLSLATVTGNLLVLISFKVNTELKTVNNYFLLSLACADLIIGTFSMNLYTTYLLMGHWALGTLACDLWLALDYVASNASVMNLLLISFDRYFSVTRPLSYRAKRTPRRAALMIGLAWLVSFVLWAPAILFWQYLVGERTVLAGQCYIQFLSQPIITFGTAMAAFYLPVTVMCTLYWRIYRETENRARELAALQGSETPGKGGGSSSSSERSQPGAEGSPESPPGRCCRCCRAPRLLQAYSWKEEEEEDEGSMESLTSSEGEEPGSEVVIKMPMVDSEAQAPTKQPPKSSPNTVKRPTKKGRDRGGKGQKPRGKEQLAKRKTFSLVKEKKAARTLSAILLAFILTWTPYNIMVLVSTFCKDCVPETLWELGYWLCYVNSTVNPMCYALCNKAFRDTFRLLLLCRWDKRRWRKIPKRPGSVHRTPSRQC
Method in brief: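 Read-out: peak over basal Fluo-4 fluorescence, kinetic at 1 Hz for 4 min after EC80 carbachol (100 nM final). Rat M1-CHO cells, dye loaded 1 h at 37C, compound added 10 min before agonist.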

[17] = target: Muscarinic acetylcholine receptor M1 (Rattus norvegicus) (UniProt P08482); experiment: qHTS Assay for Antagonists of Acetylcholine Muscarinic M1 Receptor: Measurement of IP-One Response (AID 944); also: nearly all actives have a fitted effect of over 75% in size
Method in brief: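 Read-out: HTRF competition between d2-IP1 and Eu-cryptate anti-IP1 antibody, emission 620 and 665 nm. Stimulus was carbachol, EC80 (200 nM), for 30 min in M1-CHO cells (rat receptor), after 10 min compound pre-treatment.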

[18] = target: Pyruvate kinase (Leishmania mexicana) (UniProt Q27686); experiment: qHTS Validation Assay for Inhibitors of Leishmania Mexicana Pyruvate Kinase (AID 945)
Method in brief: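 Luminescent ATP detection (PKLight) after a 1 h room-temperature reaction of 0.2 nM LmPYK E451W mutant with 0.5 mM PEP and 0.1 mM ADP at pH 7.2. Activity is normalized to DMSO-only control wells.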

[19] = target: Pyruvate kinase PKM (Homo sapiens) (UniProt P14618); experiment: qHTS Assay for Activators of Human Muscle Pyruvate Kinase (AID 954; active = well fitted curve in the direction sought with a large enough effect, not every such curve was filed as active)
Method in brief: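 A coupled luminescent readout tracked ATP made from ADP by purified PKM2. Final conditions included 0.1 nM enzyme, PEP and ADP at 0.5 and 0.1 mM, pH 7.2 imidazole buffer with BSA, and a one-hour room-temperature reaction.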

[20] = target: Alpha-galactosidase A (Homo sapiens) (UniProt P06280); experiment: Counterscreen for Glucocerebrosidase Inhibitors: qHTS Assay for Human alpha-Galactosidase at pH 4.5 (AID 992)
Method in brief: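 Citrate buffer pH 4.5, Tween-20 0.005%. Enzyme 2 nM, substrate 80 uM, 20 min RT. Stop pH 10. Fluorescence Ex 365/Em 440. AC50 by Hill fit.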

[21] = target: alpha-glucosidase (Oryza sativa, rice) (UniProt Q653V4); experiment: Counterscreen for Glucocerebrosidase Inhibitors: qHTS Assay for Rice alpha-Glucosidase at pH 5.0 (AID 997)
Method in brief: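 Endpoint fluorogenic assay at pH 5.0: compounds (0.7 nM to 77 uM) titrated against 4 nM rice enzyme and 400 uM 4-MU-alpha-glucoside for 20 min at room temperature; NaOH/glycine stop, read ex 365/em 440 nm, Hill-fitted AC50.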

[22] = target: DNA dC->dU-editing enzyme APOBEC-3G (Homo sapiens) (UniProt Q9HC16); experiment: qHTS for inhibitors of Vif-A3G interactions: Validation (AID 588379)
DNA dC->dU-editing enzyme APOBEC-3G (Homo sapiens), sequence (Q9HC16 whole entry, looked up): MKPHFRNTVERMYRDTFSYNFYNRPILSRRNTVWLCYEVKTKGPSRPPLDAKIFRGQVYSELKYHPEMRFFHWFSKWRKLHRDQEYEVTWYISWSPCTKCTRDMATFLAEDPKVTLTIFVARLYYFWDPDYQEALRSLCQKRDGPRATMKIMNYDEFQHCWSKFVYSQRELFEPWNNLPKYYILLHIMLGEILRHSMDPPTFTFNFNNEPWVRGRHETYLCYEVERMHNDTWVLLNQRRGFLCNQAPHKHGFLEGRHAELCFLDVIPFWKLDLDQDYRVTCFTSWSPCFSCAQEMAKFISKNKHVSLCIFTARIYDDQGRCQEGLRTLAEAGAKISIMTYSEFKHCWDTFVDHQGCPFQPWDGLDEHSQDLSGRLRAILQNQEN
Method in brief: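 Yellow fluorescence (Ex 488, Em 500-530) of Vif-coexpressing HeLa A3G-eYFP cells, scanned by Acumen cytometer, reports blocked A3G degradation. Cells plated at 700/well overnight at 37 deg C before compound addition, then a further overnight compound incubation at 37 deg C.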

[23] = system: Zika virus NS2B-NS3 protease (linked); experiment: 384 well plate NINDS AMC confirmatory qHTS for Zika virus inhibitors (AID 1347163); also: potency is read from the fitted curve at half-maximal effect; nearly all actives have a fitted effect of over 50% in size
Method in brief: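 Enzyme (5, 30 or 60 nM final) first met test compounds for ~15 min. The AMC-tagged peptide Ac-VKTGKR-AMC followed at 30 microM. Fluorescence was then recorded at 25 min and scaled against no-enzyme and no-inhibitor wells.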

[24] = target: Rap guanine nucleotide exchange factor 3 (Homo sapiens) (UniProt O95398); experiment: Confirmatory qHTS for antagonist of cAMP-regulated guanine nucleotide exchange factor 3 (EPAC1) (AID 1645880); also: potency is read from the fitted curve at half-maximal effect; nearly all actives have a fitted effect of over 55% in size
Rap guanine nucleotide exchange factor 3 (Homo sapiens), sequence (O95398 whole entry, looked up): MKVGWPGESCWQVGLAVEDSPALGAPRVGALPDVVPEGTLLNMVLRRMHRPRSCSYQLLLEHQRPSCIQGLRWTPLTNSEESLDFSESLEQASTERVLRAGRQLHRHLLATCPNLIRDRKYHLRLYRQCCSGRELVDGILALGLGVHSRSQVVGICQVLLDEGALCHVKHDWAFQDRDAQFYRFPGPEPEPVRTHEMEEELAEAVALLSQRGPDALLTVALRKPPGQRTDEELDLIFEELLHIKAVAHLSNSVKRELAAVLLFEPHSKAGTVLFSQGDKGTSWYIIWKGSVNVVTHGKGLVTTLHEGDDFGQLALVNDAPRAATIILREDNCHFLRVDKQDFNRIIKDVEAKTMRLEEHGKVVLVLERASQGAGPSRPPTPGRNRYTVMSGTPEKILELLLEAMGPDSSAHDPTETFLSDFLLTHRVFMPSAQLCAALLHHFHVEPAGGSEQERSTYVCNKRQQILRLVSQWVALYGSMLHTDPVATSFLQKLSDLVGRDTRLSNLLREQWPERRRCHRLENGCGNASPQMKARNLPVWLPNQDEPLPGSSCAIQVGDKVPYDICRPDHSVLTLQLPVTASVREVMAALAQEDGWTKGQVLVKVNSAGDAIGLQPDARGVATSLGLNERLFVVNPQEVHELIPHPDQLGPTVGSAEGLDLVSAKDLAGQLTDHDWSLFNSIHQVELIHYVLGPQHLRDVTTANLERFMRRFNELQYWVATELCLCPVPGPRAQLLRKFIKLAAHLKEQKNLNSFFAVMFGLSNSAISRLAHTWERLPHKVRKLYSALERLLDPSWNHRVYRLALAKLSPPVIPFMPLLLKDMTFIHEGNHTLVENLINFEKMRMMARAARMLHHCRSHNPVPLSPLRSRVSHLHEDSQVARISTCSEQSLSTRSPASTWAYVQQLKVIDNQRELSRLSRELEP
Method in brief: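 Released BODIPY-GDP fluoresces less than Rap1-bound BODIPY-GDP; the signal is followed at 480/540 nm at 5-min intervals over 30 min, after 5 min at room temperature. Reactions contain 100 nM EPAC1, 250 nM RAP1B-BODIPY-GDP and 50 uM GDP; results are normalized to ATA and DMSO.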

[25] = target: Rap guanine nucleotide exchange factor 3 (Homo sapiens) (UniProt O95398); experiment: Confirmatory qHTS for agonist of cAMP-regulated guanine nucleotide exchange factor 3 (EPAC1) (AID 1645881);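 also: EPAC1 catalysed release of BODIPY-GDP from Rap1B seen as fluorescence loss; nearly all actives have a fitted effect of over 75% in size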
[26] = target: Rap guanine nucleotide exchange factor 4 (Homo sapiens) (UniProt Q8WZA2); experiment: Confirmatory qHTS for agonist of cAMP-regulated guanine nucleotide exchange factor 4 (EPAC2) (AID 1645884);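 also: nucleotide exchange releases bodipy-GDP from Rap1 and this lowers its fluorescence; nearly all actives have a fitted effect of over 65% in size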
Rap guanine nucleotide exchange factor 4 (Homo sapiens), sequence (Q8WZA2 whole entry, looked up): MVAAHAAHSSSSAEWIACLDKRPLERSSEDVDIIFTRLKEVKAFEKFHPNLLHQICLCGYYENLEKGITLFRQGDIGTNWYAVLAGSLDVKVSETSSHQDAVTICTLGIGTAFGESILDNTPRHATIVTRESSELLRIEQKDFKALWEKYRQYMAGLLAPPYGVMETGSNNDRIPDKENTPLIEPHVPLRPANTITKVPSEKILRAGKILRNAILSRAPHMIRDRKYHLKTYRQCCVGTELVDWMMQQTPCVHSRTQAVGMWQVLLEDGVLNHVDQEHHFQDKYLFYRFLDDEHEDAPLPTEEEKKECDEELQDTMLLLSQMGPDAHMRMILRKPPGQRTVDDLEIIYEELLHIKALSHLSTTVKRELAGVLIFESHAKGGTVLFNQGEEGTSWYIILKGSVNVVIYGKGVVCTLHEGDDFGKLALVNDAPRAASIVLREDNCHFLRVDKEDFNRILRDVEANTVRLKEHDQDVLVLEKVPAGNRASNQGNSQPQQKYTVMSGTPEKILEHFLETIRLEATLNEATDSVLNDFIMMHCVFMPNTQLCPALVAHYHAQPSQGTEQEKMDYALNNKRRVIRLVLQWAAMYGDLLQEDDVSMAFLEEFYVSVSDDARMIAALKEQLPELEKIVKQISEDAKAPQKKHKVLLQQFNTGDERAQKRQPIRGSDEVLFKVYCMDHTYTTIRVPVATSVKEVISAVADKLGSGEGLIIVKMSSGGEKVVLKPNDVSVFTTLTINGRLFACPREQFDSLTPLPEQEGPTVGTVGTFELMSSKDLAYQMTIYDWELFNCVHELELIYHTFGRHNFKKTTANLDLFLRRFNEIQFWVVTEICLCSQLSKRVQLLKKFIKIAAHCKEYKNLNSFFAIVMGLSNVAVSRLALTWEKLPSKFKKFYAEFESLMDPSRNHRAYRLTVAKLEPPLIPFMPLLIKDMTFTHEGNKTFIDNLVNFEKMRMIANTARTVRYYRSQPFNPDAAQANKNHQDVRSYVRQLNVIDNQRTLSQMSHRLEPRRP

[27] = target: Rap guanine nucleotide exchange factor 4 (Homo sapiens) (UniProt Q8WZA2); experiment: Confirmatory qHTS for antagonist of cAMP-regulated guanine nucleotide exchange factor 4 (EPAC2) (AID 1645885); also: nearly all actives have a fitted effect of over 25% in size
[28] = target: Rap guanine nucleotide exchange factor 3 (Homo sapiens) (UniProt O95398); experiment: Counterscreen qHTS for antagonist of cAMP-regulated guanine nucleotide exchange factor 3 (EPAC1) (AID 1645888)
Method in brief: (§1)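 Rap1B-BODIPY-GDP 250 nM + GDP 50 uM; cpds 7-pt, final 9.74 nM–152 uM (activator mode) or from 7.32 nM upwards (inhibitor mode); RT; FI 480/540 nm at 5 and 30 min, then ± cAMP, reread.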

[29] = target: Rap guanine nucleotide exchange factor 3 (Homo sapiens) (UniProt O95398); experiment: Counterscreen qHTS for agonist of cAMP-regulated guanine nucleotide exchange factor 3 (EPAC1) (AID 1645889); also: nearly all actives have a fitted effect of over 40% in size
Method in brief: as §1

Measured: Potency

COc1ccc2cc(C(C)C(=O)O)ccc2c1 (stereo not given)
inactive: [1] | [2] | [3]

Cc1ccc(-c2cc(C(F)(F)F)c(C#N)c(SCC(=O)O)n2)cc1
inactive: [5]
active: [4] 44.7 µM | [6] 44.7 µM | [7] 126 µM

COc1ccc2c(c1)Oc1nc(-c3ccc(C)s3)nc(SCC(=O)Nc3cccc(C(=O)O)c3)c1C2
active: [4] 5.01 µM | [6] 5.62 µM
inactive: [5] | [8] | [9]

Cc1ccc(NC(=O)c2ccc3c(O)c(S(=O)(=O)c4ccccc4)c(=O)[nH]c3c2)cc1Cl
inactive: [5] | [8]
active: [4] 8.91 µM | [6] 6.31 µM | [7] 44.7 µM

O=C(Nc1ccc(C(=O)OCc2cc(=O)n3nc(C4CC4)sc3n2)cc1)c1cccc(F)c1
inactive: [4] | [6]

C[C@@H]1CNCCN1S(=O)(=O)c1cccc2cnccc12
inactive: [10] > 46 µM | [11] > 46 µM | [12] | [13] | [14] | [15] | [16] | [17] | [18] | [19] | [20] | [21] | [22] | [3]

COc1ccc(NS(=O)(=O)c2ccc3c(c2)[C@H]2C=CC[C@H]2[C@@H](c2ccc(C(=O)O)cc2)N3)cc1
inactive: [5] | [8] | [25] | [26] | [27] | [28] | [29]
active: [4] 20 µM | [6] 3.16 µM | [23] 79.4 µM | [7] 20 µM | [24] 19 µM
